Only a selection was taken, and hits are over-represented in it overall.
DT40 TDP1 no CPT: qHTS for Inhibitors of human tyrosyl-DNA phosphodiesterase 1 (TDP1): qHTS in cells in absence of CPT | 420,000 compounds, 15% hits | DT40 Tdp1-/- hTDP1 cells, no CPT, ATP luminescence, 48 h | Potency, µM (doses to about 46.2 µM), actives largely listed as inhibitors; further: nearly all actives have a fitted effect of over 55% in size
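Compound effects on proliferation are scored in DT40 Tdp1-/-;hTDP1 cells in the absence of CPT. ATP levels (CellTiter-Glo luminescence) are recorded after a ≥48 hr, 37 °C incubation.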
HT1080NT lethal: kills 2HG-producing HT-1080-NT fibrosarcoma cells; HT-1080-NT fibrosarcoma viability, CellTiter-Glo ATP luminescence, 48 h; Potency, µM (doses to about 46.1 µM), usual class: cytotoxic; 360,000 compounds, 1.6% hits;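 further: NT is the 2HG producing partner of a matched IDH1 knockdown line; nearly all actives have a fitted effect of over 55% in size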
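Compounds were tested in concentration-response format on HT-1080-NT cells for 48 hours at 37 degrees C. Cell viability came from CellTiter-Glo luminescence; curves were classified by r2, response magnitude and activity.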
IL1B secr inh: inflammasome signaling inhibition, IL-1 beta readout; THP-1 LPS/ATP IL-1B secretion, AlphaLISA, 16 h; stronger effect = lower value; 360,000 compounds, 4.7% hits; AID 743279; activity change, % at 57.5 µM; in the data active means activity change below about -50%; inconclusive means mostly about -30% to -49%
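THP-1 cells pretreated 1 hr with compounds (up to 57.5 uM final), then stimulated with LPS (250 ng/mL final) plus ATP (1.25 mM final); secreted IL-1B measured by AlphaLISA after 16 hr, decreased signal indicating inhibition.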
ALOX12 inh: blocks human arachidonate 12S-lipoxygenase. 580,000 compounds, 1.1% hits. purified 12hLO, xylenol orange hydroperoxide absorbance. P18054. Potency, µM (series often up to 108 µM), actives largely listed as inhibitors. AID 1671190
Target sequence (P18054 whole entry, looked up): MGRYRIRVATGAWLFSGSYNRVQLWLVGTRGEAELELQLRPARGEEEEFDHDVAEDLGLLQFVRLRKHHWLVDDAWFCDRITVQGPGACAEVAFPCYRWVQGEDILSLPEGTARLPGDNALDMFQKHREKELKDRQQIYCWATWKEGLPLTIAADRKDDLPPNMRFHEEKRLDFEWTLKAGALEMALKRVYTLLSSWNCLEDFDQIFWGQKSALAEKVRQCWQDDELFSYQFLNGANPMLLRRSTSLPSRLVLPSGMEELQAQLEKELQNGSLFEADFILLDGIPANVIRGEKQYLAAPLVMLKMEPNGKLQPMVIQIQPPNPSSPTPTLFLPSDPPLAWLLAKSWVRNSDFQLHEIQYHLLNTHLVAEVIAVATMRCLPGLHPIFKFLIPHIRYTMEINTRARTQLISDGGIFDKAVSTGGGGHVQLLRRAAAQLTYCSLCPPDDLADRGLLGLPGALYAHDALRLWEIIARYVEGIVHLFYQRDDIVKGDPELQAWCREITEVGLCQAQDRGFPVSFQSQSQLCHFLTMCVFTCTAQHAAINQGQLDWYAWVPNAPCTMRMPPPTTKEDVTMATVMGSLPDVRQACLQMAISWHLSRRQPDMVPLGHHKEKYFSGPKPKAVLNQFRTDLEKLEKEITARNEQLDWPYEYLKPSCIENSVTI
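Hydroperoxide product was detected by ferrous iron/xylenol orange as the 573 to 405 nm absorbance ratio. Arachidonic acid at 40 uM (final) was turned over for 30 min at room temperature by 150 nM human 12hLO, pH 7.0 Hepes buffer, after 15 min compound preincubation.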
HT1080 IDH1KD tx: HT-1080 IDH1 knockdown cell toxicity (counter line); Potency, µM (series often up to 46.1 µM), usual class: cytotoxic; 360,000 compounds, 2% hits; HT-1080 IDH1 knockdown viability, ATP luminescence, 48 h; AID 686971
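IDH1KD HT-1080 cells, 750/well, RPMI + 5% FBS; compound pinned after 2 h settling; 48 h, 37 °C; CellTiter-Glo luminescence; % activity normalised to DMSO and no-cell wells; curves fitted, classed by r2 and efficacy.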
DT40 TDP1 CPT: growth inhibition of DT40 Tdp1-/-;hTDP1 cells with camptothecin (screen for TDP1 inhibitors) | chicken DT40 Tdp1-/-;hTDP1 cells + 20 nM CPT, ATP luminescence, 48 h | AID 686979 | Potency, µM (top dose mostly 46.2 µM), usual class: inhibitors | 420,000 compounds, 12% hits; further: nearly all actives have a fitted effect of over 55% in size
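Chicken DT40 Tdp1-/- cells stably complemented with human TDP1 were seeded at 400 cells/well in medium containing 20 nM camptothecin, exposed to pin-transferred compounds, and grown at 37 °C for at least 48 hr. Viability was read as ATP luminescence.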
Numbers stand for hits; n = inactive; u = inconclusive; x = not tested or not shown; ! = repeats disagree; [ ] = another dose, or the depositor's remark. Unless noted, the call rests on the fitted dose curve; in most records, active means well fitted curve in the direction sought with a large enough effect; inconclusive means small, poorly fitted or top-dose-only effect, or another doubt; inactive means no such curve, though single readings can be large; an effect the other way counts as inactive or inconclusive.

SMILES | DT40 TDP1 no CPT | HT1080NT lethal | IL1B secr inh | ALOX12 inh | HT1080 IDH1KD tx | DT40 TDP1 CPT
c1ccc(CCCN2CCN(CCOC(c3ccccc3)c3ccccc3)CC2)cc1 | 13µM | 23µM | n | u | 23µM | 9.2µM
O=C(COc1ccc(Cl)cc1)N1CCN(C/C=C/c2ccccc2)CC1 | u | n | -75 | n | n | u
Cc1cccc(CC(=O)N2[C@H]3CC[C@@H]2c2cnc(-c4ccc(F)cc4)nc2C3)c1 | x | x | x | n | x | x
COC(=O)C1=C(c2cc3ccccc3o2)C[C@@H]2CC[C@H]1N2C(=O)N1CCC(O)CC1 | 23.1µM | n | n | n | n | u
Cc1cc(-c2ccc(C)c(S(=O)(=O)N3CCOc4ccc(Cl)cc43)c2)on1 | 13µM | x | x | n | x | 20.6µM
CCC(CC)C(=O)NC[C@H]1C[C@@H]2CCN1C[C@@H]2c1cc(-c2ccc(OC)c(OC)c2)nn1C | x | x | x | n | x | x
CCC(=NC(C)c1ccccc1)c1c(O)[nH]c(=O)[nH]c1=O (stereo not drawn) | n | n | n | n | n | n
O=C1c2ccccc2-c2c1nc1c([n+]2[O-])CCCC1 | u | n | n | n | n | 11.6µM
O=c1[nH]cnc2nc(-c3ccc(N(CCCl)CCCl)cc3)[nH]c12 | u | u | n | n | 0.65µM | u
COC(=O)c1c(C)n(Cc2ccc3c(c2)OCO3)c2ccc(O)cc12 | n | u | n | 13µM | u | u
O=C(CSC1c2ccccc2-c2ccccc21)N/N=C/c1ccccc1O | 6.5µM | 4.5µM | n | n | u | 7.3µM
COC(=O)C1=C(c2cc3ccccc3o2)C[C@@H]2CC[C@H]1N2C | n | n | n | n | n | n
CCCCN1C(=O)/C(=C/C=C/c2ccco2)C(=O)NC1=S | n | n | n | 6.31µM | n | n
O=C1c2ccccc2NC2(c3ccccc3)c3ccccc3-n3nncc3CN12 (stereo not drawn) | x | x | x | n | x | x
CC(=O)N1CC[N+](C)(C)CC1 | n | x | x | n | x | n
CCCN1[C@@H]2c3cccc(=O)n3C[C@H]1[C@H](CO)[C@H]2C(=O)OC | x | x | x | n | x | x
CCOc1ccccc1NC(=O)c1sc2nc3c(cc2c1N)CN(Cc1ccccc1)CC3 | 23µM | x | x | n | x | 16µM
Cc1ccc(-c2cc(-c3ccc(C)cc3)[n+](-c3ccccc3)c(-c3ccc(C)cc3)c2)cc1 | 0.37µM | 5.2µM | -99 | x | 7.3µM | 0.52µM
COC(=O)C1=C(c2ccc(OCc3ccccc3)cc2)C[C@@H]2CC[C@H]1N2C(=O)NCCCc1ccccc1 | 13µM | n | n | n | n | 15µM
CCOC(=O)c1c(C)n(Cc2ccc3c(c2)OCO3)c2ccc(O)cc12 | u | n | n | u | u | u
O=C1CN=C(c2ccccc2)c2cc([N+](=O)[O-])ccc2N1 | n | n | -78 | n | n | n
CC(C)NC(=O)NC[C@H]1C[C@@H]2CCN1C[C@@H]2c1cc(-c2ccc(F)cc2)nn1C | x | x | x | n | x | x
COC(=O)N1CCN(C(=O)Cc2ccc(Cl)c(Cl)c2)[C@H](CN2CCCC2)C1 | u | x | x | u | x | n
CC(=O)[C@H]1[C@H](C#N)C[C@H]2[C@@H]3CC=C4C[C@@H](O)CC[C@]4(C)[C@H]3CC[C@@]21C | 13µM! | n | n | n | n | u
CC(C)C(NC(=O)C(C(C)C)N(C)C)C(=O)N(C)C(C(=O)N1CCCC1C(=O)N1CCCC1C(=O)NCc1ccccc1)C(C)C (stereo not drawn) | 0.052µM | 0.21µM | n | u | u | 0.033µM
SMILES | DT40 TDP1 no CPT | HT1080NT lethal | IL1B secr inh | ALOX12 inh | HT1080 IDH1KD tx | DT40 TDP1 CPT
CC#C[C@]1(O)CC[C@H]2[C@@H]3C[C@H](C)C4=CC(=O)CC[C@]4(C)[C@H]3CC[C@@]21C | x | x | x | n[22.9 µM] | x | x
NS(=O)(=O)c1ccc(-c2ccc(C=C3C(=O)NC(=O)NC3=O)o2)cc1 | n | n | n | n | n | n
Cc1nn(-c2ncnc3nc[nH]c23)c2c1C(c1ccc(F)c(F)c1)SCC(=O)N2 (stereo not drawn) | x | x | x | n | x | x
Nc1nc(CN2CCN(C(=O)COc3ccc(F)cc3)CC2)nc2ccccc12 | x | x | x | n | x | x
COC(=O)C1=Nc2ccccc2/C1=C\c1c(O)n(-c2cc(OC)ccc2OC)c(=O)[nH]c1=O | n | n | n | u | n | n
c1ccc(N2CC3(CCNCC3)C2)nc1 | u | x | x | n | x | u
C=CCN(C)C[C@H]1CN2CC[C@H]1C[C@@H]2CNC(=O)COC | x | x | x | n | x | x
COC(=O)C1=C(c2cccc(OCc3ccccc3)c2)C[C@@H]2CC[C@H]1N2C(=O)NCc1ccc(F)cc1 | u | n | n | n | n | u
COc1ccc(OC)c(S(=O)(=O)NC[C@H]2C[C@@H]3CCN2C[C@@H]3c2cc(-c3cccs3)nn2C)c1 | x | x | x | n | x | x
Cc1cc(N2CCCCC2)nc2ccc(NC(=O)CCC(=O)N3CCN(c4cccc(Cl)c4)CC3)cc12 | 3.7µM | x | x | u | x | 6.5µM
CCC1=CCN(CCc2c(C)[nH]c3ccccc23)CC1 | 0.58µM | n | n | n | n | n
O=C1CN=C(c2ccccc2)c2ccccc2N1 | n | n | n | n | n | n
CCOc1ccccc1NC(=O)NCc1ccc2c(c1)CCN2C(=O)c1ccccc1 | 16µM | x | x | n | x | 23µM
Cc1nn(Cc2ccccc2Cl)c(C)c1C(=O)Nc1nnc(C2CC2)s1 | u | u | n | n | 2.5µM | n
COC(=O)C1=C(c2cc3ccccc3o2)C[C@@H]2CC[C@H]1N2C(=O)NCc1ccco1 | x | n | n | n | n | 16µM
Cc1cccc(-n2c(O)c(/C=C/C=Nc3ccccc3)c(=O)[nH]c2=O)c1 | u | n | n | n | n | n
CCCCNC(=S)N(CCN(CC)CC)Cc1cc2cc3c(cc2[nH]c1=O)OCO3 | 15µM | n | u | n | n | u
COC(=O)C1=C(c2ccc(OCc3ccccc3)cc2)C[C@@H]2CC[C@H]1N2C(=O)NCc1ccc(F)cc1 | 23µM | n | u | n | u | 15µM
N[C@@H](Cn1ccc(=O)[nH]c1=O)C(=O)O | x | x | x | n | x | x
C[n+]1c(-c2ccccc2)cc(-c2ccc(Cl)cc2)cc1-c1ccccc1 | 2.1µM | u | -83 | n | u | 3.7µM
CC(Cc1ccsc1)NCc1cn[nH]c1-c1ccc(F)cc1F (stereo not drawn) | u | n | -54.4 | n | n | u
CCOc1ccc(NC(=O)c2cc3c(C)nn(-c4ccccc4)c3s2)cc1 | 10.3µM | x | x | n | x | 20.6µM
OC[C@H]1O[C@@H](n2cnc3cc(Cl)c(Cl)cc32)[C@H](O)[C@@H]1O | 15µM | u | -70 | n | u | u
O=C1NCCCCCN[C@H]2CCCC[C@@H]12 | x | x | x | n | x | x
